PI4K2A inh: blocks human PI4K2A kinase activity; 420,000 tested, 0.13% active; Q9BTU6; purified PI4K2A, ADP-Glo luminescence, 1 h; stronger effect = lower value; activity change, negative = inhibition, % at 76.9 µM; in the data active = activity change below about -50%; inconclusive = mostly about -30% to -49%;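 also: -100% = wells without enzyme as full effect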
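PI4K2A activity was measured by ADP-Glo luminescence: enzyme (4 ug/mL stock) and phosphatidylinositol (1.2 mM stock) in Tris pH 7.5/MgCl2/EGTA/Triton X-100 buffer were reacted with ATP (300 microM stock) for one hour at ambient temperature.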
TrxR1 inh: inhibitors of rat thioredoxin reductase 1. Potency, µM (titrated, usually from 114 µM), for inactives: top-dose activity change, negative = inhibition, hits mostly inhibitors. AID 588453. 390,000 tested, 1% active. recombinant rTrxR1, NADPH fluorescence consumption, selenite substrate; also: potency is read from the fitted curve at half-maximal effect; nearly all actives have a fitted effect of over 65% in size
Target sequence (O89049 whole entry, looked up): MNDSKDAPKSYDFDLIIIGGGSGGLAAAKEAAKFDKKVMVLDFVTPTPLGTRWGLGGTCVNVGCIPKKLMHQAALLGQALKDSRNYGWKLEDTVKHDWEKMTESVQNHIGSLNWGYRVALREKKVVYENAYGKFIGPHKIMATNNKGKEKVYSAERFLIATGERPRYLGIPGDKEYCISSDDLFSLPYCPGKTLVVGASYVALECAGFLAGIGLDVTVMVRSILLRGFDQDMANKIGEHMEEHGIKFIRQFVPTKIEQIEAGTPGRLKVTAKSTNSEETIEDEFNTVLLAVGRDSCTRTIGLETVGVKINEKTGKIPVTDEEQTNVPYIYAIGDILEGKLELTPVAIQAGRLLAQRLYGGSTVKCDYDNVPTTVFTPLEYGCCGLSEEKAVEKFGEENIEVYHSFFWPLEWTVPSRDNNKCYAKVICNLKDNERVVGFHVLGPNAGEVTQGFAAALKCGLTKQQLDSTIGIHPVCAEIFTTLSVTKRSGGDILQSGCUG
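Rat TrxR1 (90 nM in the dispensed reagent) was pre-reduced with 400 uM NADPH for 5 min at room temperature, then incubated with compound for 15 min. After 400 uM selenite was added, NADPH fluorescence (Ex 340/Em 450 nm) was followed for 8 min.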
GALK inhibitor: blocks human galactokinase activity. P51570. Purified GALK, Kinase-Glo residual ATP luminescence. Potency, µM (doses to about 57.5 µM), for the others: at the highest dose activity change, negative = inhibition, usual class: inhibitors. 270,000 tested, 0.007% active; also: potency is read from the fitted curve at half-maximal effect
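Compounds were pin-transferred into ATP buffer (35 uM final), then GALK plus galactose (5 nM, 100 uM final) was added. After 1 h at room temperature, Kinase-Glo Plus was added and luminescence read after 10 min.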
TrxR1 substrate: is turned over as a substrate by rat TrxR1; Potency, µM (doses to about 114 µM), for inactives: at the top dose activity change, negative = substrate turnover; 390,000 tested, 0.01% active; purified TrxR1 substrate turnover, NADPH consumption readout; AID 588456; also: potency is read from the fitted curve at half-maximal effect; nearly all actives have a fitted effect of over 50% in size
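Rat TrxR1, dispensed at 90 nM, was prereduced with 400 uM NADPH (final) for 5 min at ~22 deg C, then incubated with compound 15 min before 400 uM selenite. A first-read NADPH fluorescence drop versus no-compound background flagged substrates.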
Active calls of the source: *; ? = inconclusive; / = not tested or not shown; ! = repeats disagree; [ ] = another dose, or the depositor's remark. Shown are actives, neighbours in structure and some others; about 1.1% of the full set was active somewhere. Unless noted, calls follow the shape of the dose curve; as a rule, active = well fitted curve in the direction sought with a large enough effect; inconclusive = small, poorly fitted or top-dose-only effect, or another doubt; inactive = no such curve, though single readings can be large; an effect the other way counts as inactive or inconclusive. Unless noted, % is scaled to controls: 0 for no effect and ±100 for the full control effect.

SMILES	PI4K2A inh	TrxR1 inh	GALK inhibitor	TrxR1 substrate
COc1ccc(S(=O)(=O)N(C)C[C@@H]2Oc3c(NC(=O)Nc4cccc5ccccc45)cccc3C(=O)N([C@@H](C)CO)C[C@H]2C)cc1	-8.0	/	/	/
CC(C)(C)n1ncc2c(=O)n(Cc3c(Cl)ccc(Cl)c3Cl)cnc21	/	9.1%	/	-0.6%
CN(C(=O)NC(=O)C1=C(N2CCOCC2)/C(=C/c2ccccc2)CC1)S(C)(=O)=O	1.3	35.5µM*	-0.8%	70.5%
O=S1(=O)C=C(Sc2nnc(-c3ccccc3)o2)c2ccccc21	5.8	0.398µM*	6.2%	6.7%
CCCc1cc(=O)oc2cc(OC(C)C(=O)NC3CC(C)(C)NC(C)(C)C3)ccc12 (stereo not given)	1.6	36.5%	7.0%	-1.8%
O=C(CC(Nc1ccc(F)cc1)C(=O)O)c1ccccc1 (stereo not given)	-2.4	14.1µM*	-0.5%	-0.5%
Cc1cc(C)cc(N2C(=O)CC(Sc3ncn[nH]3)C2=O)c1 (stereo not given)	0.5	?	2.3%	1.9%[57.1 µM]
Cc1ccc(C(=O)CCNc2ccc(F)c(Cl)c2)o1	6.5	56.2µM*	12.3%	-3.5%
CC(=O)c1cccc(N2C(=O)CN(S(C)(=O)=O)CC2(C)C(=O)NC2CCCC2)c1 (stereo not given)	0.5	16.9%	/	-2.4%
O=C(CSc1nnc(Cc2cccs2)n1Cc1ccco1)Nc1cccc(Cl)c1	-1.8	25.1µM*	-0.1%	6.3%
CC1CN(N=Cc2ccc([N+](=O)[O-])o2)C(=N)O1 (stereo not given)	-1.2	35.5µM*	/	-11.9%
CCCCCCCCCCCCOC(=O)N1CCN(/[N+]([O-])=N/Oc2ccc([N+](=O)[O-])cc2[N+](C)=O)CC1	/	50.1µM*	/	-6.8%[0.457 µM]
O=C(NCc1ccco1)c1ccccc1-c1ccccc1	1.8	13.5%	2.9%	4.9%
O=C1CC[C@H](C(=O)N2CCCCC2)N1	1.7	/	/	/
CC(=O)c1cccc(NC(=O)CSc2ccc(-c3ccco3)nn2)c1	-16.6	11.2µM*	-5.0%	-3.8%
O=C(NCCN1CCN(Cc2ccccc2)CC1)C1c2ccccc2C(=O)N2CCc3ccccc3C12 (stereo not given)	5.6	-9.1%	/	-5.4%
O=C1C(=Cc2ccco2)CCC1=Cc1ccco1	-59.1*	2.82µM*	/	4.4%[57.1 µM]
COc1cccc2c1NC(C(=O)O)C1CC=CC21 (stereo not given)	-21.1	12.6µM*	/	8.1%
Cc1ccc(CNC(=O)C2c3ccccc3C(=O)N3CCc4ccccc4C23)o1 (stereo not given)	-0.3	1.78µM*	2.4%	2.8%
COc1cc(CN2CCN(S(=O)(=O)c3ccc(NC(C)=O)cc3)CC2)cc(OC)c1O	0.9	12.6µM*	3.9%	1.2%
O=S(=O)(c1ccccc1)c1nc(-c2ccccc2)oc1N1CCCCC1	3.8	44.7µM*	2.3%	2.5%
Cc1ccc(-c2cc(C(=O)NN=Cc3cccc4ccccc34)[nH]n2)cc1C	-4.5	/	/	/
O=C(Nc1ccccc1)c1nnsc1S(=O)c1ccc(Cl)cc1 (stereo not given)	-9.4	1.26µM*	2.6%	9.9%[57.1 µM]
COc1ccc(NC(=S)Nc2nc(CC(=O)Nc3ccccc3OC)cs2)cc1	-1.0	1µM*	2.9%	0.3%
COc1ccc(S(=O)(=O)N2CCC(C(=O)NN3CCCCC3)CC2)cc1	-4.5	/	/	/
SMILES	PI4K2A inh	TrxR1 inh	GALK inhibitor	TrxR1 substrate
C1=CC2c3ccccc3NC(c3ccncc3)C2C1 (stereo not given)	-12.4	7.94µM*	-0.7%	-1.7%
C=CCN1c2ccccc2C(=O)CS1(=O)=O	3.0	11.2µM*	/	13.0%[57.1 µM]
Cc1cccc(N2C(=O)CC(Sc3nc(C)cc(C)n3)C2=O)c1 (stereo not given)	1.3	?	-0.2%	2.2%
Cc1ccc(S(=O)(=O)N2CCCCC2)cc1NC(=O)Cn1ncc(Cl)c(Cl)c1=O	?	50.1µM*	/	9.2%
CCOC(=O)/C=C/C(=O)OCC(=O)Nc1ccc(OC)c(Cl)c1	2.4	15.8µM*	-0.3%	2.7%
Cc1cc(C)c2cc(C#N)c(SCC(=O)NCc3ccco3)nc2c1	-6.6	56.2µM*	0.0%	0.8%
COc1ccc2c(c1)Cc1sc(NC(=O)c3cccc(C)c3)nc1-2	-54.0*	-8.2%	/	0.5%
O=C(CSc1ccc(-c2ccco2)nn1)NCc1ccc(Cl)cc1	-3.6	28.2µM*	-0.3%	1.4%
CCOc1ccc(N2C(=O)CC(Sc3n[nH]c(-c4ccccc4)n3)C2=O)cc1 (stereo not given)	-1.8	6.31µM*	2.8%	5.6%
CC(=O)c1ccc(NC(=O)CSc2nccn2C2CCCC2)cc1	0.2	12.3%[57.1 µM]	/	3.9%[57.1 µM]
CCOc1ccc(NC(=O)CSc2cc(C)c3ccccc3n2)cc1	-1.9	7.1%[57.1 µM]	/	2.9%[57.1 µM]
CCN(CC)C(=O)c1ccc(Oc2ccc([N+](=O)[O-])cc2Cl)cc1	-4.0	29.9%[57.1 µM]	3.5%	2.8%[57.1 µM]
COc1ccc2nc(NC(=O)c3nc(S(=O)(=O)Cc4ccccc4)ncc3Cl)sc2c1	-21.1	-6.9%	/	-4.0%
Cc1cccn2c(=O)c(C=O)c(Cl)nc12	-7.1	?	4.5%	9.4%[57.1 µM]
CCc1nc(N2CCN(C(C)=O)CC2)c2c3c(sc2n1)CC(C(C)(C)C)CC3 (stereo not given)	-1.3	-8.1%	2.0%	-6.6%
COc1ccc(N/C=C2\CCc3ccccc3C2=O)cc1	-66.0*	3.7%	0.9%	-1.0%
Cc1ccc(-n2ncc(C(=O)N3CCN(C(=O)c4ccco4)CC3)c2C2CCN(C(=O)OC(C)(C)C)CC2)cc1C	2.0	28.2µM*	6.6%	-8.1%
COc1ccc(F)cc1S(=O)(=O)NCC(c1ccco1)S(=O)(=O)c1ccc(F)cc1 (stereo not given)	5.6	0.891µM*	/	-5.8%[57.1 µM]
Cc1oc2ccc(O)c(CN3CCCCCC3)c2c1C(=O)Nc1cccc(C(F)(F)F)c1	-4.9	-2.4%	/	-6.4%
CC(C)(C)OC(=O)NCCc1nnc(S(=O)(=O)Cc2ccc(Cl)cc2Cl)o1	38.8	0.398µM*	7.1%	11.4%[57.1 µM]
O=C(CCN1CCc2ccccc2C(c2ccccc2)C1)c1ccc2c(c1)OCCO2 (stereo not given)	12.2	1.12µM*	-1.5%	-12.3%
N[C@H](C(=O)O)[C@@H](O)c1ccc(O)c(O)c1	-11.9	/	/	/
CCOc1ccc2nc(NC(=O)c3ccoc3C)sc2c1	-83.4*	-6.2%	13.5%	12.5%
CCOC(=O)c1cc(C)n(CC2CCC(C(=O)Nc3cccc(C(C)=O)c3)CC2)c1C (stereo not given)	-2.3	22.0%	/	-3.6%
COC(=O)c1c(-c2ccc(OC)cc2)oc2ccccc12	0.8	138.9%	/	112.3%[57.1 µM]
SMILES	PI4K2A inh	TrxR1 inh	GALK inhibitor	TrxR1 substrate
CCc1cc(C(=O)c2ccc(C)cc2)c(NC(=O)CCl)s1	2.9	31.6µM*	-1.1%	-8.1%
C=C(C)C1(O)OC(=O)C=C1OC (stereo not given)	-2.2	14.1µM*	-2.1%	4.8%
NC(=O)c1cc(N2C(=O)C=CC2=O)ccc1Cl	5.3	1µM*	2.3%	7.0%
COc1cc(/C=C/C(=O)c2ccc3c(c2)OCCO3)cc(Br)c1OCC(=O)N(C)C	-3.9	-15.9%	7.1%	7.4%
CCOc1cc(CNc2ccc(O)cc2)cc(Br)c1OCc1ccccc1F	?	?	-3.8%	-4.2%
COc1ccccc1CNC(=O)CN1CCN(S(=O)(=O)c2cccs2)CC1	3.3	27.4%	-2.7%	-0.2%
CC(C)COc1ccc(C(=O)CCN2CCCCC2)cc1	12.3	1.41µM*	2.6%	-9.8%

High-throughput results as filed in PubChem BioAssay.
